In PubChem BioAssay (NCI):
Compounds without any hit were thinned out: in the full panel of roughly 79,000, 15% have a hit. The source made the active and inactive calls. Cut-off read from the data, not from the text of the source: active = growth inhibition above about 70%; inactive = the rest.

Columns and labels:
[1] = NCI Yeast Anticancer Drug Screen. Data for the rad52 strain (AID 147);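 note: 0% = growth of vehicle-treated control cultures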; conditions: S. cerevisiae rad52 mutant growth inhibition, stronger effect = higher value
In short: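 DNA repair-defective yeast; compound exposure; growth scored against vehicle controls.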

[2] = NCI Yeast Anticancer Drug Screen. Data for the wt1 strain (AID 149);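 note: 0% = growth of vehicle-treated wt1 cultures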; conditions: S. cerevisiae wt1 strain (SPY 50644) growth inhibition, stronger effect = higher value
In short: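 Compounds are added to wt1 yeast cultures. Growth is then measured. Inhibition is expressed relative to vehicle-treated controls.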

[3] = NCI Yeast Anticancer Drug Screen. Data for the rad50EPP+ strain (AID 151);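 note: 0% = growth of vehicle-treated control cultures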; conditions: S. cerevisiae rad50 mutant strain, stronger effect = higher value
In short: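 rad50EPP+ yeast treated with test compounds. Readout: growth vs vehicle control.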

[4] = NCI Yeast Anticancer Drug Screen. Data for the mgt1 strain (AID 153); conditions: S. cerevisiae mgt1 mutant growth inhibition, stronger effect = higher value
In short: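 Growth inhibition relative to vehicle controls was scored for the mgt1 yeast strain after compound exposure.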

[5] = NCI Yeast Anticancer Drug Screen. Data for the rad50 strain (AID 155);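 note: 0% = growth of vehicle-only cultures of the same strain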; conditions: S. cerevisiae rad50 strain growth inhibition, stronger effect = higher value
In short: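 Inhibition values express reduced yeast growth in compound-treated cultures relative to vehicle-treated controls.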

[6] = NCI Yeast Anticancer Drug Screen. Data for the mec2-1 strain (AID 157); conditions: S. cerevisiae mec2-1 strain, stronger effect = higher value
In short: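 Growth inhibition is read against vehicle-treated controls after compound exposure of the mec2-1 yeast strain, which is defective in DNA damage repair or cell cycle control.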

[7] = NCI Yeast Anticancer Drug Screen. Data for the rad14 strain (AID 159);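 note: 0% = growth of vehicle-treated control cultures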; conditions: S. cerevisiae rad14 strain growth inhibition, stronger effect = higher value
In short: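 A mutant yeast strain defective in DNA damage repair is treated with compound; inhibition of its growth is scored against untreated, vehicle-exposed cultures.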

[8] = NCI Yeast Anticancer Drug Screen. Data for the sgs1 mgt1 strain (AID 161);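 note: 0% = growth of cultures given vehicle only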; conditions: S. cerevisiae sgs1 mgt1 strain, stronger effect = higher value
In short: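 Growth of a repair-deficient yeast mutant was monitored after compound treatment and expressed as inhibition relative to vehicle-treated cultures.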

[9] = NCI Yeast Anticancer Drug Screen. Data for the CLN2oe strain (AID 163);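 note: 0% = growth of vehicle-only control cultures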; conditions: S. cerevisiae CLN2oe strain, stronger effect = higher value
In short: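 Compound-treated yeast; growth vs vehicle ctrl = % inhibition. Genetically altered strain (cell-cycle control).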

[10] = NCI Yeast Anticancer Drug Screen. Data for the cln2 rad14 strain (AID 165);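 note: 0% = growth equal to vehicle treated cultures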; conditions: S. cerevisiae cln2 rad14 strain, stronger effect = higher value
In short: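 Growth inhibition, relative to vehicle-treated controls, is the read-out. The test organism is a yeast strain with defined genetic alterations, cln2 rad14.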

[11] = NCI Yeast Anticancer Drug Screen. Data for the bub3 strain (AID 167); conditions: S. cerevisiae bub3 mutant strain, stronger effect = higher value
In short: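 Steps: expose the mutant yeast strain to compound; grow alongside vehicle-treated cultures; measure growth; express inhibition against the vehicle cultures.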

[12] = NCI Yeast Anticancer Drug Screen. Data for the wt2 strain (AID 169);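 note: 0% = growth of vehicle-treated yeast cultures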; conditions: S. cerevisiae wt2 strain growth inhibition, stronger effect = higher value
In short: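 Compound exposure of yeast; growth compared with vehicle controls; inhibition reported.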

[13] = NCI Yeast Anticancer Drug Screen. Data for the mlh1 strain (AID 171);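 note: 0% = growth of vehicle-treated control cultures of the same strain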; conditions: S. cerevisiae mlh1 strain growth inhibition, stronger effect = higher value
In short: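 Compounds are applied to a genetically altered yeast strain, and its growth is compared with that of vehicle-treated cultures to give percent inhibition.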

[14] = NCI Yeast Anticancer Drug Screen. Data for the sgs1 strain (AID 173);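 note: 0% = growth of vehicle-only control cultures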; conditions: S. cerevisiae sgs1 mutant, stronger effect = higher value
In short: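 Compounds applied to genetically altered yeast; growth compared with vehicle-treated cultures to give % inhibition.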

[15] = NCI Yeast Anticancer Drug Screen. Data for the mlh1 rad18 strain (AID 175); conditions: S. cerevisiae mlh1 rad18 strain growth inhibition, stronger effect = higher value
In short: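 Cells of a genetically altered yeast strain, deficient in DNA damage repair, were treated with compound. Their growth was then compared with that of vehicle-treated cultures to give inhibition.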

[16] = NCI Yeast Anticancer Drug Screen. Data for the rad18 strain (AID 177); conditions: S. cerevisiae rad18 mutant growth inhibition, stronger effect = higher value
In short: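 Compounds are applied to a repair-deficient yeast strain, and growth is compared with that of vehicle-treated cultures to give percent inhibition.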

[17] = at 5.0 µM (retest, dose inferred, filed as 0.5)
[18] = at 50.0 µM (retest, dose inferred, filed as 5.0)

Measured: growth inhibition

O=[N+]([O-])CC(SCc1ccccc1)c1ccc2c(c1)OCO2 (stereo unspecified)
active: [1]; at 11.0 µM 92% | [1]; at 33.0 µM 99% | [1]; at 100.0 µM 97% | [2]; at 11.0 µM 70% | [2]; at 33.0 µM 98% | [2]; at 100.0 µM 98% | [3]; at 3.7 µM 91% | [3]; at 11.0 µM 97% | [3]; at 33.0 µM 98% | [3]; at 100.0 µM 98% | [4]; at 33.0 µM 97% | [4]; at 100.0 µM 97% | [5]; at 11.0 µM 94% | [5]; at 33.0 µM 98% | [5]; [18] 97% | [5]; at 50.0 µM 90% | [5]; at 100.0 µM 98% | [6]; at 11.0 µM 76% | [6]; at 33.0 µM 98% | [6]; [18] 98% | [6]; at 50.0 µM 91.7% | [6]; at 100.0 µM 98% | [7]; at 11.0 µM 71% | [7]; at 33.0 µM 97% | [7]; at 100.0 µM 97% | [8]; at 50.0 µM 92.7% | [9]; at 33.0 µM 97% | [9]; at 100.0 µM 97% | [10]; [18] 97% | [10]; at 50.0 µM 90.2% | [11]; [17] 89% | [11]; at 11.0 µM 91% | [11]; at 33.0 µM 97% | [11]; [18] 96% | [11]; at 50.0 µM 92.2% | [11]; at 100.0 µM 97% | [12]; at 33.0 µM 97% | [12]; at 100.0 µM 97% | [13]; at 11.0 µM 94% | [13]; at 33.0 µM 98% | [13]; at 100.0 µM 97% | [14]; at 11.0 µM 97% | [14]; at 33.0 µM 100% | [14]; at 100.0 µM 99% | [15]; [17] 73% | [15]; [18] 97% | [15]; at 50.0 µM 89.2% | [16]; at 11.0 µM 79% | [16]; at 33.0 µM 98% | [16]; at 100.0 µM 98%
inactive: [1]; at 1.2 µM 39% | [1]; at 3.7 µM 34% | [2]; at 1.2 µM 23% | [2]; at 3.7 µM 36% | [3]; at 1.2 µM 44% | [4]; at 1.2 µM 9% | [4]; at 3.7 µM 3% | [4]; at 11.0 µM 47% | [5]; at 1.2 µM 41% | [5]; at 3.7 µM 69% | [5]; [17] 30% | [6]; at 1.2 µM -2% | [6]; at 3.7 µM 42% | [6]; [17] 26% | [7]; at 1.2 µM -2% | [7]; at 3.7 µM 36% | [8]; [17] -4% | [8]; [18] 46% | [9]; at 1.2 µM 3% | [9]; at 3.7 µM 5% | [9]; at 11.0 µM 42% | [10]; [17] 15% | [11]; at 1.2 µM -28% | [11]; at 3.7 µM 13% | [12]; at 1.2 µM 1% | [12]; at 3.7 µM 8% | [12]; at 11.0 µM 47% | [13]; at 1.2 µM 17% | [13]; at 3.7 µM 48% | [14]; at 1.2 µM 30% | [14]; at 3.7 µM 54% | [16]; at 1.2 µM 7% | [16]; at 3.7 µM 23%

C[C@@H]1C[C@H]2[C@@H]3CCC4=CC(=O)C=C[C@]4(C)[C@@]3(Cl)[C@@H](Cl)C[C@]2(C)[C@@]1(O)C(=O)COP(=O)(O)O
inactive: [1]; at 1.2 µM -1% | [1]; at 3.7 µM -3% | [1]; at 11.0 µM 6% | [1]; at 33.0 µM 1% | [1]; at 100.0 µM 3% | [2]; at 1.2 µM 1% | [2]; at 3.7 µM -2% | [2]; at 11.0 µM -3% | [2]; at 33.0 µM -4% | [2]; at 100.0 µM -2% | [3]; at 1.2 µM -3% | [3]; at 3.7 µM -8% | [3]; at 11.0 µM -3% | [3]; at 33.0 µM 3% | [3]; at 100.0 µM 5% | [4]; at 1.2 µM 11% | [4]; at 3.7 µM 5% | [4]; at 11.0 µM 3% | [4]; at 33.0 µM 8% | [4]; at 100.0 µM 2% | [5]; at 1.2 µM 4% | [5]; at 3.7 µM -10% | [5]; [17] 2% | [5]; at 11.0 µM 3% | [5]; at 33.0 µM 7% | [5]; [18] 19% | [5]; at 50.0 µM -34.1% | [5]; at 100.0 µM 8% | [6]; at 1.2 µM -3% | [6]; at 3.7 µM -3% | [6]; [17] 17% | [6]; at 11.0 µM 0% | [6]; at 33.0 µM -3% | [6]; [18] 5% | [6]; at 50.0 µM -36.9% | [6]; at 100.0 µM 1% | [7]; at 1.2 µM -1% | [7]; at 3.7 µM 0% | [7]; at 11.0 µM -2% | [7]; at 33.0 µM -2% | [7]; at 100.0 µM 1% | [8]; [17] -14% | [8]; [18] 6% | [8]; at 50.0 µM -30.8% | [9]; at 1.2 µM -10% | [9]; at 3.7 µM -3% | [9]; at 11.0 µM 7% | [9]; at 33.0 µM -1% | [9]; at 100.0 µM -6% | [10]; [17] 41% | [10]; [18] -23% | [10]; at 50.0 µM 26.1% | [11]; at 1.2 µM 2% | [11]; at 3.7 µM -1% | [11]; [17] -20% | [11]; at 11.0 µM 2% | [11]; at 33.0 µM 0% | [11]; [18] -8% | [11]; at 50.0 µM -42.2% | [11]; at 100.0 µM -3% | [12]; at 1.2 µM -2% | [12]; at 3.7 µM -2% | [12]; at 11.0 µM -2% | [12]; at 33.0 µM -2% | [12]; at 100.0 µM -3% | [13]; at 1.2 µM 2% | [13]; at 3.7 µM 3% | [13]; at 11.0 µM 0% | [13]; at 33.0 µM 8% | [13]; at 100.0 µM 12% | [14]; at 1.2 µM 0% | [14]; at 3.7 µM -3% | [14]; at 11.0 µM -2% | [14]; at 33.0 µM -1% | [14]; at 100.0 µM -1% | [15]; [17] 9% | [15]; [18] 1% | [15]; at 50.0 µM -18.3%
